Experimental data: paper PMC7862700, “An all-to-all approach to the identification of sequence-specific readers for epigenetic DNA modifications on cytosine”

Tests used:
Assay in all cases: DAPPL (digital affinity profiling via proximity ligation, sequencing); 10 mM Tris-HCl pH 7.5, 50 mM NaCl, 1 mM DTT, 4% glycerol, room temperature, 30 min; GST-TFs on glutathione beads, 16-mer random dsDNA library, 0.1% formaldehyde crosslink after washing; high values mean tight binding
Details in all cases: protein: recombinant; tags: N-terminal GST; dsDNA, one strand shown
FEV = target: T1, FEV (Homo sapiens, UniProt Q99581 1-238)
T1 sequence: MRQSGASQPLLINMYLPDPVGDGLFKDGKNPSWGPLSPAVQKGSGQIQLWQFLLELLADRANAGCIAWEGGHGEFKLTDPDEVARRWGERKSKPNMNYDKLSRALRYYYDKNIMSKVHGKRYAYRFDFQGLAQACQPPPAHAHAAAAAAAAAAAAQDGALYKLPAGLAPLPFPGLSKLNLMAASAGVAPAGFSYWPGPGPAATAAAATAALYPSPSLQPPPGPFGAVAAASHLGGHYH
Procedure, shortened: (§1)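 GST fusions of human transcription factors were expressed in yeast and captured with glutathione beads. Once given DNA barcodes and pooled alongside a tag-only sample, they were incubated for 30 min at room temperature with 200 nmole of a random double-stranded 16-mer DNA library in Tris/NaCl/DTT/glycerol buffer, then washed, crosslinked (0.1% formaldehyde), proximity-ligated, PCR-amplified and sequenced on an Illumina NextSeq500. The binding signal of each hexamer is its read frequency for a factor divided by its frequency for the tag-only sample.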

ETV5 = ETV5 (Homo sapiens, UniProt P41161 1-510)
Procedure, shortened: as §1

SPIC = target: T2, SPIC (Homo sapiens, UniProt Q8N5J4 1-248)
T2 sequence: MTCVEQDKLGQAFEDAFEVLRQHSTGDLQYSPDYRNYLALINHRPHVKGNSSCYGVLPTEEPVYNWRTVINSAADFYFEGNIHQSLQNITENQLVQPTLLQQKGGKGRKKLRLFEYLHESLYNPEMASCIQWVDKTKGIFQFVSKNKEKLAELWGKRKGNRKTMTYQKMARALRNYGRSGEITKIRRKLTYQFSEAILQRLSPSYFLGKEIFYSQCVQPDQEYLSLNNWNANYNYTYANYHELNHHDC
Procedure, shortened: as §1

ELF4 = ELF4 (Homo sapiens, UniProt Q99607 1-663)
Procedure, shortened: as §1

ELK4 = target: T3, ELK4 (Homo sapiens, UniProt P28324-2 1-405)
T3 sequence: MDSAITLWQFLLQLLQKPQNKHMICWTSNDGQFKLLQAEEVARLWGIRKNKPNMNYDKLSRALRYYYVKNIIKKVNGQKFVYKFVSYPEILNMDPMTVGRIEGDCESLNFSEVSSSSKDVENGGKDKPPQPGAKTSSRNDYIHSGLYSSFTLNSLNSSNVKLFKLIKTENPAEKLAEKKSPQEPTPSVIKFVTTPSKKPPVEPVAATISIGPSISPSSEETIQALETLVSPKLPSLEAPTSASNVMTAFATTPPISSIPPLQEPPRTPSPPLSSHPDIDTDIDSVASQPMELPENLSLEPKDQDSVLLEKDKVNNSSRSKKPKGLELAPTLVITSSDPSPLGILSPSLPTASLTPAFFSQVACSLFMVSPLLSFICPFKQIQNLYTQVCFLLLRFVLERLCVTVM
Procedure, shortened: as §1

ETV2 = target: T4, ETV2 (Homo sapiens, UniProt O00321 1-342)
T4 sequence: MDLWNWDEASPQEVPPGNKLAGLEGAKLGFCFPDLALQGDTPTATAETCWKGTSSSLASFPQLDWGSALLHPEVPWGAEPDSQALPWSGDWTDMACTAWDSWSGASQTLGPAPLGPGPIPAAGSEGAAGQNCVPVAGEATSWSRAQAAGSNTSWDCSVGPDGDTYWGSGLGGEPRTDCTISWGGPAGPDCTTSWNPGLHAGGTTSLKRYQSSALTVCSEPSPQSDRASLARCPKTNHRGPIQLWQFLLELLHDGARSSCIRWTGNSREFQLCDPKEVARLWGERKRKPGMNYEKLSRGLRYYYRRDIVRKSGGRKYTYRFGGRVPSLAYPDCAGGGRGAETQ
Procedure, shortened: as §1

ELF3 = target: T5, ELF3 (Homo sapiens, UniProt P78545 1-371)
T5 sequence: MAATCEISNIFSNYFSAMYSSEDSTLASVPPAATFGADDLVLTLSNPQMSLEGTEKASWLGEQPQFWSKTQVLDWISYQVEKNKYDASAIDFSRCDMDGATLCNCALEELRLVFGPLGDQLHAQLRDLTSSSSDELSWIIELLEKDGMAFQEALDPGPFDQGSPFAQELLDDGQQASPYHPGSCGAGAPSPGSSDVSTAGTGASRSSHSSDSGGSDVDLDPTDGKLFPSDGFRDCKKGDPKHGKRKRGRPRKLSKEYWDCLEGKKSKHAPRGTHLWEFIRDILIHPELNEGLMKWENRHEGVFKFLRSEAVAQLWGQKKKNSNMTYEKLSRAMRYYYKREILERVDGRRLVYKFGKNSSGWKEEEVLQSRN
Procedure, shortened: as §1

ETV1 = ETV1 (Homo sapiens, UniProt P50549 1-477)
Procedure, shortened: as §1

ERF = target: T6, ERF (Homo sapiens, UniProt P50548 1-548)
T6 sequence: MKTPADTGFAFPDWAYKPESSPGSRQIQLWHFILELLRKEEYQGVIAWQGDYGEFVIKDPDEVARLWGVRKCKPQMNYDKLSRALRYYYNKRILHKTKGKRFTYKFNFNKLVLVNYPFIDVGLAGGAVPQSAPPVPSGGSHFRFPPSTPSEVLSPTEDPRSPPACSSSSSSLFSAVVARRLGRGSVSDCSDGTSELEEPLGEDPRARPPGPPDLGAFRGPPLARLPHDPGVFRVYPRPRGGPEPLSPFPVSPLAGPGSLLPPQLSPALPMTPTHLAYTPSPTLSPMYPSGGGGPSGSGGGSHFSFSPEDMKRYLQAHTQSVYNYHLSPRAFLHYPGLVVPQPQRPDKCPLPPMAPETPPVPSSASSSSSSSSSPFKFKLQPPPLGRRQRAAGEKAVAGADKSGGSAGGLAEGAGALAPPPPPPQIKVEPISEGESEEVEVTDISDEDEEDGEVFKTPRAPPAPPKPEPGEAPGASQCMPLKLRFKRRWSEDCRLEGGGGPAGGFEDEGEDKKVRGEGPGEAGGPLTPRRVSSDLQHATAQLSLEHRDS
Procedure, shortened: as §1

ETV3L = target: T7, ETV3L (Homo sapiens, UniProt Q6ZN32 1-361)
T7 sequence: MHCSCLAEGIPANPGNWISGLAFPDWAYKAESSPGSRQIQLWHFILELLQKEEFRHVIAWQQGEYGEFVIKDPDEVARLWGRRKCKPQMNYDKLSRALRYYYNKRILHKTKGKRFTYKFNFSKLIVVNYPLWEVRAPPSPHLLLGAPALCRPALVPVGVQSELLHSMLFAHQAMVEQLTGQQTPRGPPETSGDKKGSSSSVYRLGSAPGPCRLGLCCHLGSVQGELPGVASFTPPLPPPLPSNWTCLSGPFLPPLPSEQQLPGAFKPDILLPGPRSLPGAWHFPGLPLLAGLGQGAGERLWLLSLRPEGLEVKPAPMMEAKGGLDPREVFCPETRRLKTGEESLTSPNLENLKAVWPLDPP
Procedure, shortened: as §1

ETS2 = target: T8, ETS2 (Homo sapiens, UniProt P15036 1-469)
T8 sequence: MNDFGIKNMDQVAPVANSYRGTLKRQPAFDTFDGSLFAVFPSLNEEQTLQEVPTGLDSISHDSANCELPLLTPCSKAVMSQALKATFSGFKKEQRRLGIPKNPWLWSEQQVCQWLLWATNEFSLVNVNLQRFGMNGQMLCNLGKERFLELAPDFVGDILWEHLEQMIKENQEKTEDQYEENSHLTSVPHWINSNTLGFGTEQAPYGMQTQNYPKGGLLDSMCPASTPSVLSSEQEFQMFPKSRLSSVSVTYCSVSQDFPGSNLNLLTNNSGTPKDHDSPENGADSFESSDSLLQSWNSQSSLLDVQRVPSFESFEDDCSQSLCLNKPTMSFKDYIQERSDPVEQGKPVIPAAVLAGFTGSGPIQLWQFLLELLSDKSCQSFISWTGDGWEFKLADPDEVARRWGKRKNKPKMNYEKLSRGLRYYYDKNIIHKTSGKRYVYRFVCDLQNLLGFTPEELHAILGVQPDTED
Procedure, shortened: as §1

SPDEF = target: T9, SPDEF (Homo sapiens, UniProt O95238 1-335)
T9 sequence: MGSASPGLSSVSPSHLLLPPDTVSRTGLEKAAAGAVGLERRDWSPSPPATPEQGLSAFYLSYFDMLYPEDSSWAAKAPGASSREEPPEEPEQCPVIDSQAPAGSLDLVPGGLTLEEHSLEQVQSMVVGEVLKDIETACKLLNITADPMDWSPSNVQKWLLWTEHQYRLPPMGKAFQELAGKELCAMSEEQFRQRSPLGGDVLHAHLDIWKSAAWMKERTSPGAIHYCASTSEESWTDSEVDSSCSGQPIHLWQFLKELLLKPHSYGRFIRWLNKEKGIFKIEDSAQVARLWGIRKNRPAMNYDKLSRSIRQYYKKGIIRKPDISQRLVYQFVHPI
Procedure, shortened: as §1

ETV7 = target: T10, ETV7 (Homo sapiens, UniProt Q9Y603 1-341)
T10 sequence: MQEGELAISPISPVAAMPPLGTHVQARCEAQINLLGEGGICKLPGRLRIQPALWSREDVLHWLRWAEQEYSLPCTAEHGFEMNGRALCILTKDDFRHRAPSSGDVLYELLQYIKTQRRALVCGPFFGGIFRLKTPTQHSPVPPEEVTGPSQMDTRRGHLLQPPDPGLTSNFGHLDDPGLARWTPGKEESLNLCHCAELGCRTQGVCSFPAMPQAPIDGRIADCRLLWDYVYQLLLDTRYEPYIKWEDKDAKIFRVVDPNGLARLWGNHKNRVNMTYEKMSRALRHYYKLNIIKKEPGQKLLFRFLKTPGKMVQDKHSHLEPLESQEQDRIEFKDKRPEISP
Procedure, shortened: as §1

ELF5 = target: T11, ELF5 (Homo sapiens, UniProt Q9UKW6-2 1-255)
T11 sequence: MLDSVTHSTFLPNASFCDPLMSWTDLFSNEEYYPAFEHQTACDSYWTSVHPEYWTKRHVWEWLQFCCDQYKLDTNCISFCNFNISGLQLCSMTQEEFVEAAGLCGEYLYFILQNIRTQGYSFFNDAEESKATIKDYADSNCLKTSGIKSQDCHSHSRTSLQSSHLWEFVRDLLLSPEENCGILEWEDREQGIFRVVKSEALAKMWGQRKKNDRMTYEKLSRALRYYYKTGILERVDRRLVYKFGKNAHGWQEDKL
Procedure, shortened: as §1

ETV3 = target: T12, ETV3 (Homo sapiens, UniProt P41162-2 1-143)
T12 sequence: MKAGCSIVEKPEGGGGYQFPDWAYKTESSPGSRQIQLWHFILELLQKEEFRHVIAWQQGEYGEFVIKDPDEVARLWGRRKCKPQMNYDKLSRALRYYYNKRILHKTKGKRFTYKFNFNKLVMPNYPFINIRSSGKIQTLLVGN
Procedure, shortened: as §1

ETV6 = ETV6 (Homo sapiens, UniProt P41212 1-452)
Procedure, shortened: as §1

Sequence of ETV6 (P41212 whole entry): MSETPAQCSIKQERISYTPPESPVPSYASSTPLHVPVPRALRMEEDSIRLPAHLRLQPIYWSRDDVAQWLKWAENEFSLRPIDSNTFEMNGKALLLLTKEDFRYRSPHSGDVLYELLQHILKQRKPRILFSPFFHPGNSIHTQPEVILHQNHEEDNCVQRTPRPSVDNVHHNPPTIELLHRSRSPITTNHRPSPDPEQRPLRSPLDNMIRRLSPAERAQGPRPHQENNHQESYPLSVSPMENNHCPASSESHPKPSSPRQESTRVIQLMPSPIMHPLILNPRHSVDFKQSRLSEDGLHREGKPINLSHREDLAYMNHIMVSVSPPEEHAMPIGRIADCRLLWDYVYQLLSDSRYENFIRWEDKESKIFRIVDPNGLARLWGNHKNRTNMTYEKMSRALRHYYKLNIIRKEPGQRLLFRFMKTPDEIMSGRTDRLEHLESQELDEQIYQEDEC
Sequence of ELF4 (Q99607 whole entry): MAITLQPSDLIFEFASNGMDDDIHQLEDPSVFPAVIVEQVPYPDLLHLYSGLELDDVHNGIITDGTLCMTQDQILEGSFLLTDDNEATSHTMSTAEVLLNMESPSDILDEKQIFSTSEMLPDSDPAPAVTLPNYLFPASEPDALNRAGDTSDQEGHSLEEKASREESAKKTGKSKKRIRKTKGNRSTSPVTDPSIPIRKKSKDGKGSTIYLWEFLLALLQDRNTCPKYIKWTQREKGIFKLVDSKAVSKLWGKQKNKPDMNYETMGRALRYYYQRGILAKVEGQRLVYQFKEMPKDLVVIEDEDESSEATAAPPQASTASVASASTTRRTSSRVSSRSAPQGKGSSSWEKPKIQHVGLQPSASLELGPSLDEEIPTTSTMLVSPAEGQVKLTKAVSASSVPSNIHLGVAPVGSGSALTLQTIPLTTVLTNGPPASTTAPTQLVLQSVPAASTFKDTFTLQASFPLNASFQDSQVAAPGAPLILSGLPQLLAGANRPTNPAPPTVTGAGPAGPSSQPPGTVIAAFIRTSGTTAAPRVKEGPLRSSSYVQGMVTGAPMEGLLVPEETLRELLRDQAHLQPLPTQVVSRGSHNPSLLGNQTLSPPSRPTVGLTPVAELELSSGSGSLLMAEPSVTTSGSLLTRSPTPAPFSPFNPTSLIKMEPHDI
Sequence of ETV1 (P50549 whole entry): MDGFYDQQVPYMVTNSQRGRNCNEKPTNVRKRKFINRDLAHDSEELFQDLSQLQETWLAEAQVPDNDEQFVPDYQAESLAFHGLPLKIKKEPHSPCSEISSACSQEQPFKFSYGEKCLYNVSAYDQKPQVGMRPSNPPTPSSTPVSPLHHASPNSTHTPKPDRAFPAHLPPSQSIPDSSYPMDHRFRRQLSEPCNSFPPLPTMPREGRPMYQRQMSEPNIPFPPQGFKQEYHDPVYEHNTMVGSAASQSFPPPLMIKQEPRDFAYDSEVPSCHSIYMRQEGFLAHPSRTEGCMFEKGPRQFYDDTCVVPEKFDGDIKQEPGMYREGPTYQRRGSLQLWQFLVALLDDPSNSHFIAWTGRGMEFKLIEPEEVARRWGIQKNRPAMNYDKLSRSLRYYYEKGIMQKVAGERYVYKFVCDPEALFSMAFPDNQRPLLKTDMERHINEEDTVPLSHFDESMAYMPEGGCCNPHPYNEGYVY
Sequence of ETV5 (P41161 whole entry): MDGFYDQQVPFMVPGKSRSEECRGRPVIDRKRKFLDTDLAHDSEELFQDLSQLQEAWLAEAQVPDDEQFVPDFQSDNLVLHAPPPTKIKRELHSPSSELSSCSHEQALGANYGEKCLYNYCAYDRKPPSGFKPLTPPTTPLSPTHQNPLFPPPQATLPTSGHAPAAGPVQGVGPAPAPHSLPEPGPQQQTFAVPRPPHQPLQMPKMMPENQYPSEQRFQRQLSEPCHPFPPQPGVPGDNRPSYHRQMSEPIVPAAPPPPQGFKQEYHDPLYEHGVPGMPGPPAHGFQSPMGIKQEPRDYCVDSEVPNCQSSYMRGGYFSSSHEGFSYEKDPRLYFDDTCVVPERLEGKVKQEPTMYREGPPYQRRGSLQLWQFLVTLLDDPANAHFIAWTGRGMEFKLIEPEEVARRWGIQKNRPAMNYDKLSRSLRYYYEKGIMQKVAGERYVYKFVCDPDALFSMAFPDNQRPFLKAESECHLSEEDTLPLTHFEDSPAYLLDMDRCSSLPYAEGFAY

Sequence	binding signal (FEV)	binding signal (ETV5)	binding signal (SPIC)	binding signal (ELF4)	binding signal (ELK4)	binding signal (ETV2)	binding signal (ELF3)	binding signal (ETV1)	binding signal (ERF)	binding signal (ETV3L)	binding signal (ETS2)	binding signal (SPDEF)	binding signal (ETV7)	binding signal (ELF5)	binding signal (ETV3)	binding signal (ETV6)
CAATGC	1.16 fold enrichment (6-mer frequency, TF over GST control)	1.22 fold enrichment (6-mer frequency, TF over GST control)	1.12 fold enrichment (6-mer frequency, TF over GST control)	1.3 fold enrichment (6-mer frequency, TF over GST control)	1.21 fold enrichment (6-mer frequency, TF over GST control)	1.21 fold enrichment (6-mer frequency, TF over GST control)	1.22 fold enrichment (6-mer frequency, TF over GST control)	1.12 fold enrichment (6-mer frequency, TF over GST control)	1.08 fold enrichment (6-mer frequency, TF over GST control)	1.15 fold enrichment (6-mer frequency, TF over GST control)	1.15 fold enrichment (6-mer frequency, TF over GST control)	1.2 fold enrichment (6-mer frequency, TF over GST control)	1.24 fold enrichment (6-mer frequency, TF over GST control)	1.13 fold enrichment (6-mer frequency, TF over GST control)	1.2 fold enrichment (6-mer frequency, TF over GST control)	1.24 fold enrichment (6-mer frequency, TF over GST control)
CGGATA	2.83 fold enrichment (6-mer frequency, TF over GST control)	1.34 fold enrichment (6-mer frequency, TF over GST control)	1.2 fold enrichment (6-mer frequency, TF over GST control)	1.03 fold enrichment (6-mer frequency, TF over GST control)	1.16 fold enrichment (6-mer frequency, TF over GST control)	1.23 fold enrichment (6-mer frequency, TF over GST control)	1.31 fold enrichment (6-mer frequency, TF over GST control)	1.26 fold enrichment (6-mer frequency, TF over GST control)	1.17 fold enrichment (6-mer frequency, TF over GST control)	1.13 fold enrichment (6-mer frequency, TF over GST control)	1.3 fold enrichment (6-mer frequency, TF over GST control)	1.93 fold enrichment (6-mer frequency, TF over GST control)	1.09 fold enrichment (6-mer frequency, TF over GST control)	1.37 fold enrichment (6-mer frequency, TF over GST control)	1.33 fold enrichment (6-mer frequency, TF over GST control)	1.21 fold enrichment (6-mer frequency, TF over GST control)
